The source made the active and inactive calls. Unless noted, calls follow the shape of the dose curve; as a rule, active = well fitted curve in the direction sought with a large enough effect in the repeat runs; inconclusive = weak or mixed curves; inactive = no such curve, though single readings can be large; an effect the other way counts as inactive or inconclusive.
How the values were obtained:
[1] = qHTS assay to identify small molecule antagonists of the glucocorticoid receptor (GR) signaling pathway - cell viability counter screen (AID 720693); also: nearly all actives have a fitted effect of over 55% in size
[2] = qHTS assay for identifying genotoxic compounds that show differential cytotoxicity against isogenic chicken DT40 cell lines with known DNA damage response pathways - Rev3 mutant cell line (AID 743014); also: nearly all actives have a fitted effect of over 55% in size; also: potency is read from the fitted curve at half-maximal effect
[3] = qHTS assay to identify small molecule antagonists of the androgen receptor (AR) signaling pathway - cell viability counter screen (AID 743033; also: nearly all actives have a fitted effect of over 45% in size; also: potency is read from the fitted curve at half-maximal effect)
[4] = molecular target: Androgen receptor (Homo sapiens) (UniProt P10275); experiment: qHTS assay to identify small molecule agonists of the androgen receptor (AR) signaling pathway (AID 743036; active = well fitted activation curve with a large enough effect in the signal ratio in the repeat runs, with a control signal flat, not every such curve was filed as active; inconclusive = weak or mixed curves, or effect the other way; inactive = no such curve, though single readings can be large or run the other way; the % refers to the signal ratio; also: potency is read from the fitted curve at half-maximal effect)
Chain of Androgen receptor (Homo sapiens) (P10275 whole entry, looked up): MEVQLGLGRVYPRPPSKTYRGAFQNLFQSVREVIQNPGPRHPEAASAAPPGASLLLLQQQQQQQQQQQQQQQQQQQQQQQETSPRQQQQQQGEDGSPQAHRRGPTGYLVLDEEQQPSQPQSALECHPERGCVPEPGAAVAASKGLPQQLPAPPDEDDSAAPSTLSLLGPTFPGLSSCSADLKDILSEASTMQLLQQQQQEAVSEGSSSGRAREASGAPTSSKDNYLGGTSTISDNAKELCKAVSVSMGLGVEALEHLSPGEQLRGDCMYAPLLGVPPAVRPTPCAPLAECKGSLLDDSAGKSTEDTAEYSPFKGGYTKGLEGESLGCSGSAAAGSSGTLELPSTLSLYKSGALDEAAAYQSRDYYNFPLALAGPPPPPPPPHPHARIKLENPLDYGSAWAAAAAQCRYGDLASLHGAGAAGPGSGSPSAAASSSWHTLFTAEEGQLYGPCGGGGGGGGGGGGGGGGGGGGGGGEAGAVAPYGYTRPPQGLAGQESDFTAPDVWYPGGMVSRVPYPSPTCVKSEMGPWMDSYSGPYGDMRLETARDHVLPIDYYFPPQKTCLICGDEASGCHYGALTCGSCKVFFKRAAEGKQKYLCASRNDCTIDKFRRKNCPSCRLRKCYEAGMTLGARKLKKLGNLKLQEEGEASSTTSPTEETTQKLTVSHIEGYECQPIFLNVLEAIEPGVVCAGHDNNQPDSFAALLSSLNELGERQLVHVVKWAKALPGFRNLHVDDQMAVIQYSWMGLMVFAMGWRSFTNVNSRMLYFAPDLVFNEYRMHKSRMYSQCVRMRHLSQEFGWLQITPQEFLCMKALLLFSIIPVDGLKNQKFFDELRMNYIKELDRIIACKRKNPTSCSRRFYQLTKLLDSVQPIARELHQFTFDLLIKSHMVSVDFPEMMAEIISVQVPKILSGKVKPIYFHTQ
In short: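 Cell-based FRET reporter assay: HEK293 line with a UAS-beta-lactamase construct, compounds added in DMSO, 16 h exposure at 37C, then 2 h substrate step at room temperature and fluorescence intensity read.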

[5] = qHTS assay to identify small molecule antagonists of the androgen receptor (AR) signaling pathway using the MDA cell line - cell viability counter screen (AID 743041; also: nearly all actives have a fitted effect of over 45% in size)
In short: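 Compound exposure lasted 16 h at 37C in MDA-kb2 AR-luc cells stimulated with R1881. Protease-based CellTiter-Fluor reagent was applied for the final 30 min and fluorescence measured.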

[6] = molecular target: Androgen receptor (Homo sapiens) (UniProt P10275); experiment: qHTS assay to identify small molecule antagonists of the androgen receptor (AR) signaling pathway using the MDA cell line (AID 743042; also: nearly all actives have a fitted effect of over 55% in size)
In short: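 MDA-kb2 breast carcinoma cells carrying MMTV-luciferase (AR/GR responsive) were co-treated with compounds and the agonist R1881 for 16 h at 37C. Inhibition read as ONE-Glo luminescence; CellTiter-Fluor fluorescence measured in parallel for cytotoxicity.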

[7] = qHTS assay to identify small molecule antagonists of the thyroid receptor (TR) signaling pathway - cell viability counter screen (AID 743064); also: nearly all actives have a fitted effect of over 50% in size; also: potency is read from the fitted curve at half-maximal effect
In short: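 In rat pituitary GH3.TRE-Luc reporter cells co-exposed to compound and 1 nM T3 for 23.5 h, cytotoxicity was assessed with CellTiter-Fluor in the same wells, read by fluorescence.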

[8] = qHTS assay to identify small molecule antagonists of the thyroid receptor (TR) signaling pathway (AID 743065); also: nearly all actives have a fitted effect of over 55% in size; also: potency is read from the fitted curve at half-maximal effect
In short: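 GH3.TRE-Luc rat pituitary cells (two TREs driving luciferase) were dosed with compound, then stimulated with 1 nM T3 (final) for 23.5 h at 37 C. ONE-Glo luminescence was the read-out, with CellTiter-Fluor fluorescence as the cytotoxicity counter-screen.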

[9] = test system: thyroid hormone receptor (rat, GH3 cells); experiment: qHTS assay to identify small molecule agonists of the thyroid receptor (TR) signaling pathway (AID 743066; calls by dose curve)
[10] = qHTS assay to identify small molecule antagonists of the estrogen receptor alpha (ER-alpha) signaling pathway - cell viability counter screen (AID 743074; calls by dose curve; also: nearly all actives have a fitted effect of over 45% in size)
[11] = qHTS assay to identify small molecule antagonists of the estrogen receptor alpha (ER-alpha) signaling pathway using the BG1 cell line - cell viability counter screen (AID 743081);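 also: compound given together with 17beta-estradiol as the ER stimulus; series mostly up to about 70 µM; nearly all actives have a fitted effect of over 45% in size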
[12] = molecular target: Aromatase (Homo sapiens) (UniProt P11511); experiment: qHTS assay to identify aromatase inhibitors (AID 743083); also: nearly all actives have a fitted effect of over 55% in size; also: potency is read from the fitted curve at half-maximal effect
Chain of Aromatase (Homo sapiens) (P11511 whole entry, looked up): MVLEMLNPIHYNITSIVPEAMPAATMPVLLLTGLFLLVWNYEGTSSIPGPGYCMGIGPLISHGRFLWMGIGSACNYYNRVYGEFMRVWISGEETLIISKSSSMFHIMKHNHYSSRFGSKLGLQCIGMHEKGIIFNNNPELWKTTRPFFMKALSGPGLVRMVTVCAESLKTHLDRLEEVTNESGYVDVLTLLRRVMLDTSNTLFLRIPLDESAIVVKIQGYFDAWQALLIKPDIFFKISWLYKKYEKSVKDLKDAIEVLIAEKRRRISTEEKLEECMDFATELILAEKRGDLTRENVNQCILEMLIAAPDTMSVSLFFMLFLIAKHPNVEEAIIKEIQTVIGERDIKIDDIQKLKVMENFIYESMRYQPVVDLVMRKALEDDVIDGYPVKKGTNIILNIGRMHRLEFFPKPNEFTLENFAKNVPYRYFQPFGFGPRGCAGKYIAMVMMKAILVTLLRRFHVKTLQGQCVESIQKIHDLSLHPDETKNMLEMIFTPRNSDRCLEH

[13] = qHTS assay to identify aromatase inhibitors - cell viability counter screen (AID 743084); also: potency is read from the fitted curve at half-maximal effect
[14] = qHTS assay for identifying genotoxic compounds that show differential cytotoxicity against isogenic chicken DT40 cell lines with known DNA damage response pathways - Rad54/Ku70 mutant cell line (AID 743015); also: nearly all actives have a fitted effect of over 60% in size; also: potency is read from the fitted curve at half-maximal effect
[15] = molecular target: Estrogen receptor (Homo sapiens) (UniProt P03372); experiment: qHTS assay to identify small molecule antagonists of the estrogen receptor alpha (ER-alpha) signaling pathway (AID 743069; active = well fitted curve in the direction sought with a large enough effect in the signal ratio in the repeat runs, not every such curve was filed as active; inconclusive = weak or mixed curves, or effect the other way; inactive = no such curve, though single readings can be large or run the other way; the % refers to the signal ratio; also: potency is read from the fitted curve at half-maximal effect)
Chain of Estrogen receptor (Homo sapiens) (P03372 whole entry, looked up): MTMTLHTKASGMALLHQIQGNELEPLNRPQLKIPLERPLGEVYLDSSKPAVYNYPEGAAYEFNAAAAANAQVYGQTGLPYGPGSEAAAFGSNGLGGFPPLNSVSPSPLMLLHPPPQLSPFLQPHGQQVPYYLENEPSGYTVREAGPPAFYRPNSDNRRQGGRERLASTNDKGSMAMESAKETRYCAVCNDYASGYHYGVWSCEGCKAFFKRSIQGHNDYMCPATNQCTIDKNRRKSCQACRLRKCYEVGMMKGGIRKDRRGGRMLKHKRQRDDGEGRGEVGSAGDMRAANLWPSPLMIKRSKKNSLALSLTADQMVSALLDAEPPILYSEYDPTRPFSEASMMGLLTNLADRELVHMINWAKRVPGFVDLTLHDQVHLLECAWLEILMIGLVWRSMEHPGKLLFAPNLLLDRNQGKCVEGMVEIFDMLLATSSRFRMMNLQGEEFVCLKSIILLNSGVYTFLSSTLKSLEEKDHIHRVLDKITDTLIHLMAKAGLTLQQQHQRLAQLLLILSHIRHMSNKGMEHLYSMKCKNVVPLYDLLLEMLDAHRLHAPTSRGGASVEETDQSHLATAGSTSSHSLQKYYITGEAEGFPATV
In short: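 In this cell-based reporter format, GripTite HEK293 cells harbouring ER-alpha-UAS-bla were grown overnight with 2% charcoal-stripped FBS, dosed with DMSO-dissolved compounds, then challenged with 17beta-estradiol. After 18 hr at 37C, beta-lactamase activity was detected by FRET fluorescence.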

[16] = molecular target: Estrogen receptor (Homo sapiens) (UniProt P03372); experiment: qHTS assay to identify small molecule agonists of the estrogen receptor alpha (ER-alpha) signaling pathway (AID 743075; calls by dose curve)
[17] = molecular target: Estrogen receptor (Homo sapiens) (UniProt P03372); experiment: qHTS assay to identify small molecule agonists of the estrogen receptor alpha (ER-alpha) signaling pathway using the BG1 cell line (AID 743079); also: nearly all actives have a fitted effect of over 20% in size; also: potency is read from the fitted curve at half-maximal effect
[18] = qHTS assay to identify small molecule antagonists of the estrogen receptor alpha (ER-alpha) signaling pathway using the BG1 cell line (AID 743080; calls by dose curve;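 also: BG1 cells stimulated with 17beta-estradiol alongside compound; nearly all actives have a fitted effect of over 25% in size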; also: potency is read from the fitted curve at half-maximal effect)
In short: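 Readout is ONE-Glo luminescence, taken 30 min at room temperature after reagent addition, preceded by a CellTiter-Fluor viability read; BG1-Luc-4E2 cells had received compound and 17beta-estradiol for 21.5 h at 37 C.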

[19] = qHTS assay for identifying genotoxic compounds that show differential cytotoxicity against isogenic chicken DT40 cell lines with known DNA damage response pathways - wild type cell line (AID 743012); also: nearly all actives have a fitted effect of over 60% in size; also: potency is read from the fitted curve at half-maximal effect
In short: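 Luminescent ATP viability signal (CellTiter-Glo, 30 min RT) recorded after wild type DT40 cells were incubated with compounds for 40 h at 37 C/5% CO2.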

Measured: Potency

CC(=O)NO
not listed: [14] | [15] | [16] | [17] | [18] | [19]
inactive: all other assays above

C=C(C)C(=O)OCC
not listed: [3] | [4] | [6] | [19]
inactive: all other assays above

CCOC(=O)NCCOc1ccc(Oc2ccccc2)cc1
active: [2] 68.6 µM | [14] 61.1 µM | [15] 38.9 µM [inhibitor] | [18] 61.1 µM
inactive: [1] | [8] | [9] | [10] | [11] | [13]

O=[N+]([O-])c1cccc(S(=O)(=O)O)c1
not listed: [4] | [6] | [7] | [15] | [16] | [17] | [18] | [19]
inactive: all other assays above

Cc1cccc(Nc2ccccc2)c1
inactive: [1] | [4] | [5] | [9] | [10] | [11] | [13]
active: [2] 30.6 µM | [14] 48.6 µM

C#CCN(C)CCCOc1ccc(Cl)cc1Cl
active: [17] 29.8 µM
not listed: [4] | [6] | [7] | [14] | [18] | [19]
inactive: all other assays above

C=CC(=O)OCCOCCOC(=O)C=C
active: [2] 6.14 µM | [14] 9.73 µM | [3] 39.1 µM | [8] 68.9 µM | [15] 61.9 µM [inconclusive] | [17] 6.14 µM | [12] 13.7 µM | [13] 13.7 µM
inactive: [1] | [9] | [16]

O=C(Cl)c1cc(C(=O)Cl)cc(C(=O)Cl)c1
active: [2] 27.3 µM | [14] 19.3 µM
not listed: [4] | [6] | [7] | [8] | [12] | [13] | [19]
inactive: all other assays above

CCCCCCCCCCO[C@@H]1O[C@H](CO)[C@@H](O)[C@H](O)[C@H]1O
active: [2] 61.1 µM | [14] 61.1 µM
not listed: [3] | [4] | [6] | [8] | [15] | [19]
inactive: all other assays above

OC(CN1CCC(Cc2ccc(F)cc2)CC1)c1ccc(Cl)cc1 (stereo unspecified)
inactive: [1] | [3] | [4] | [5] | [6] | [9] | [10] | [11] | [12] | [13]
active: [2] 1.68 µM

C#C[C@]1(O)CC[C@H]2[C@@H]3CCc4cc(OC5CCCC5)ccc4[C@H]3CC[C@@]21C
active: [2] 2.11 µM | [14] 5.31 µM | [7] 18.8 µM | [8] 16.8 µM
inactive: [1] | [3] | [5] | [10] | [11] | [12] | [13]

COC(C)OC
not listed: [1] | [4] | [5] | [6] | [15] | [19]
inactive: all other assays above

Cc1cc(C(=O)O)ccc1[N+](=O)[O-]
not listed: [1] | [2] | [4] | [6] | [15] | [19]
inactive: all other assays above

CC(=O)OC[C@H]1O[C@@H](n2ncc(=O)[nH]c2=O)[C@H](OC(C)=O)[C@@H]1OC(C)=O
active: [14] 1.06 µM
not listed: [2] | [3] | [4] | [5] | [15] | [19]
inactive: all other assays above

CCCCC(=O)OCC(=O)[C@H]1[C@H](C)C[C@H]2[C@@H]3C[C@H](F)C4=CC(=O)C=C[C@]4(C)[C@@]3(F)[C@@H](O)C[C@@]21C
not listed: [2] | [4] | [8] | [10] | [14] | [15] | [18] | [19]
inactive: all other assays above

Nc1cccc([N+](=O)[O-])c1
not listed: [1] | [12]
inactive: all other assays above

C[N+]1(C)CCC(OC(=O)C(O)(c2ccccc2)C2CCCC2)C1 (stereo unspecified)
inactive: [1] | [3] | [5] | [7] | [15] | [16] | [17] | [18] | [11] | [13]

COS(=O)(=O)C(F)(F)F
not listed: [2] | [3] | [4] | [5] | [6] | [19]
inactive: all other assays above

COC(=O)C1=C(C)NC(COC(N)=O)=C(C(=O)OC(C)C)C1c1cccc(Cl)c1Cl (stereo unspecified)
active: [19] 23.7 µM | [14] 23.7 µM | [4] 10.7 µM | [7] 26.6 µM | [8] 16.8 µM | [12] 29.8 µM
inactive: [3] | [5] | [6] | [10] | [17] | [18]
